Data as given in PMC5540273 (PLoS ONE, 2017).

Columns and labels:
Conditions in all cases: concentration: 1 μM, replicates: in singlicate; n = 1
MRCKA = system: MRCKA
MRCKB = system: T1, MRCKB
T1 construct: gene CDC42BPB

MST1R = system: MST1R
MST1 = system: T2, MST1
T2 construct: gene STK4

MST2 = system: T3, MST2
T3 construct: gene STK3

MST3 = system: T4, MST3
T4 construct: gene STK24

MST4 = system: MST4
MTOR = system: MTOR
MUSK = system: MUSK
MYLK2 = system: MYLK2
MYLK4 = system: MYLK4
MYLK = system: MYLK
MYO3A = system: MYO3A
MYO3B = system: MYO3B
NDR1 = system: T5, NDR1
T5 construct: gene STK38

NDR2 = system: NDR2
NEK10 = system: NEK10
NEK11 = system: NEK11
NEK1 = system: NEK1
NEK2 = system: NEK2
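Note: KINOMEscan kinase panel screen.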

| Compound | %Inh (MRCKA) | %Inh (MRCKB) | %Inh (MST1R) | %Inh (MST1) | %Inh (MST2) | %Inh (MST3) | %Inh (MST4) | %Inh (MTOR) | %Inh (MUSK) | %Inh (MYLK2) | %Inh (MYLK4) | %Inh (MYLK) | %Inh (MYO3A) | %Inh (MYO3B) | %Inh (NDR1) | %Inh (NDR2) | %Inh (NEK10) | %Inh (NEK11) | %Inh (NEK1) | %Inh (NEK2) |
| --- | --- | --- | --- | --- | --- | --- | --- | --- | --- | --- | --- | --- | --- | --- | --- | --- | --- | --- | --- | --- |
| CCc1nc(-c2cccc(N(C)S(=O)(=O)c3ccccc3)c2)c(-c2ccnc(Nc3ccc(N4CCN(C(C)=O)CC4)nc3)n2)s1 [GSK1645895] | 0% | 0% | 40% | 3% | 16% | 15% | 0% | 2% | 1% | 0% | 7% | 15% | 23% | 0% | 15% | 0% | 0% | 0% | 14% | 9% |
| Fc1ccc(-c2ncn(CCCNCc3ccccc3)c2-c2ccncc2)cc1 | 0% | 18% | 18% | 2% | 39% | 11% | 0% | 11% | 9% | 0% | 0% | 13% | 7% | 22% | 0% | 19% | 34% | 19% | 0% | 0% |
| N#Cc1ccc(Oc2ccc(Nc3ncnc4cc[nH]c34)cc2Cl)cc1 | 12% | 32% | 11% | 10% | 19% | 24% | 0% | 13% | 6% | 16% | 13% | 30% | 18% | 38% | 33% | 0% | 3% | 0% | 0% | 10% |
| Nc1nc(-c2ccc3c(N)n[nH]c3c2)cc(N2CCCCC2)n1 [GSK2228768] | 0% | 0% | 11% | 0% | 0% | 0% | 0% | 0% | 3% | 0% | 0% | 1% | 0% | 0% | 0% | 0% | 0% | 0% | 0% | 3% |
| CS(=O)(=O)CCNCc1ccc(-c2ccc3ncnc(Nc4ccc(OCc5ccccc5)c(Cl)c4)c3c2)o1.Cl [GW574783] | 0% | 2% | 17% | 23% | 0% | 0% | 0% | 30% | 19% | 16% | 2% | 7% | 0% | 0% | 0% | 0% | 23% | 26% | 0% | 0% |
| Nc1nc(-c2ccccn2)c(-c2ccnc3ccccc23)s1 [GW548057] | 8% | 0% | 50% | 0% | 0% | 16% | 0% | 31% | 0% | 9% | 16% | 10% | 51% | 0% | 31% | 52% | 11% | 36% | 2% | 0% |
| O=C(Nc1ccccc1)Nc1ccc(Oc2ccc3nccn3n2)cc1 | 0% | 0% | 18% | 0% | 0% | 11% | 0% | 12% | 9% | 0% | 0% | 11% | 0% | 0% | 16% | 0% | 0% | 0% | 0% | 0% |
| Fc1cccc(COc2ccc(Nc3ncnc4sc(-c5ccc[nH]5)cc34)cc2Cl)c1 [GW707818] | 23% | 6% | 33% | 0% | 18% | 8% | 0% | 13% | 0% | 14% | 13% | 13% | 17% | 0% | 23% | 17% | 4% | 24% | 0% | 15% |
| Cc1ccc(O)cc1Nc1cc(C(F)(F)F)nc2ccc(-c3ccncc3)cc12 [GW630823] | 0% | 0% | 19% | 0% | 44% | 18% | 0% | 0% | 0% | 4% | 0% | 6% | 6% | 0% | 0% | 6% | 0% | 0% | 0% | 2% |
| O=C(CCO)NCCn1ccc2ncnc(Nc3ccc(Oc4cccc(C(F)(F)F)c4)c(Cl)c3)c21 | 0% | 2% | 0% | 0% | 0% | 0% | 0% | 31% | 0% | 0% | 6% | 0% | 0% | 3% | 20% | 0% | 0% | 0% | 0% | 0% |
